# aSyn 5UTR act: Activators via SNCA 5'UTR binding, MLPCN | alpha-synuclein 5'UTR reporter, activators screen | activity score, % (tested at 7.5 µM), hits read low | 300,000 compounds, 7.1% hits | AID 1814; in the data active = activity score below about -60%
# Numbers without * were called inactive. The list is a sample of the results.
SMILES,aSyn 5UTR act
Cc1ccc(NC(=O)c2cncc(Br)c2)cc1S(=O)(=O)N(C)C,-127*
O=C(CCn1nnc2ccccc21)N1CCN(c2ccccc2)CC1,-119*
CC1CCc2nc(NC(=O)Nc3ccc4c(c3)OCO4)sc2C1 (stereo unspecified),-123*
CCOc1ccc(NC(=O)CSc2nccn2C)cc1,-65*
COc1cc(C(=O)Nc2nc3ccc(C)cc3s2)ccc1OCc1c(C)noc1C,-99*
O=C(/C=C/c1cccc([N+](=O)[O-])c1)c1cccs1,-77*
Nc1nc(-c2cc3ccccc3o2)cs1,-132*
CNc1nc(-c2ccc3c(c2)CCN3C(=O)c2cccc(F)c2)cs1,-427*
Cc1cccc(-c2nc3cc(NC(=O)C4CCCO4)ccc3o2)c1 (stereo unspecified),72
Cc1ccc(-n2c(N)c(C(=O)Nc3c(C)n(C)n(-c4ccccc4)c3=O)c3nc4ccccc4nc32)cc1C,74
COc1ccc(-c2nc(-c3ccc(Br)o3)no2)cc1OC,-211*
C/C(=N/NC(=O)c1ccoc1C)c1ccc(NC(=O)c2ccncc2)cc1,-206*
CCCCOC(=O)Nc1ccc(N2CCOCC2)cc1,-163*
COc1ccc(C=Nc2cccc3c(=O)[nH][nH]c(=O)c23)c2ccccc12,-67*
CCc1nnc(NC(=O)c2cccc(NC(=O)C(C)C)c2)s1,-81*
CCCC1=Nc2cc(C(=O)NCCCOCC)ccc2Sc2ccccc21,67
Cc1cc(NC(=O)c2sc3ccccc3c2O)no1,-64*
Cc1c(C(=O)O)cnc2cc(-c3ccc(Cl)cc3)nn12,-71*
C/C(=C\c1ccccc1)C(=O)Nc1cc(C)on1,-161*
Cn1cnc2cc(NCc3ccc(Cl)cc3)ccc21,-101*
CC(NC(=O)Nc1ccc(Br)cc1)C(C)(C)C (stereo unspecified),-77*
Cc1ccccc1NC(=O)N1CCCC(c2nc(-c3ccc(C(C)C)cc3)no2)C1 (stereo unspecified),-205*
O=C(NCc1ccccc1)c1cccc(COc2ccc(Cl)cc2)c1,-162*
CNS(=O)(=O)c1ccc(NC(=O)c2ccccn2)cc1,-73*
Cc1ccc(OCc2cc(C(=O)N3CCN(C4CCCCC4)CC3)no2)cc1C,-62*
SMILES,aSyn 5UTR act
c1ccn2cc(CSc3nnc4ccccn34)nc2c1,-90*
Cc1cc(N2CCCC2)nc(SCC(=O)c2ccccc2)n1,-89*
COc1ccc(-c2nnc(SC(C)C(=O)Nc3cccc(Cl)c3)o2)cc1 (stereo unspecified),-160*
NC(=O)C1CCN(C(=O)c2ccc3nc(N4CCCCC4)sc3c2)CC1,-102*
CCCN(CCC)S(=O)(=O)c1ccc(C(=O)Nc2nnc(-c3cc(OC)cc(OC)c3)o2)cc1,82
O=C1N=C(N2CCCCC2)S/C1=C\c1ccccc1F,-143*
Cc1cc(N/N=C/c2ccc(O)c(C)c2O)nc(-c2ccccc2O)n1,87
O=C(Nc1ccc(CN2CCOCC2)cc1)c1cc2ccccn2n1,72
COc1ccc(N2CCN(Cc3cc(=O)oc4cc(-c5ccccc5)c(O)cc34)CC2)cc1,73
CC(C)CCNC(=O)c1ccc(-c2ccccc2)cc1,-107*
Cc1cccc(-c2nc(N)nc(N)n2)c1,-74*
CN(C)CC(C(=O)c1ccccc1)c1ccccc1 (stereo unspecified),-171*
CC(C)c1ccc(N2C(=O)[C@@H]3Cc4ccccc4CN3C2=O)cc1,-118*
COc1ccc(-c2nc(=S)c3c([nH]2)Oc2ccc(C)cc2C3)cc1O,-76*
CC1N(C)c2cc(NC(=O)c3ccco3)ccc2C1(C)C (stereo unspecified),-81*
O=C(/C=C/Nc1ccc(F)cc1)c1ccco1,-144*
O=C(CSc1nnc(SCc2ccc(Cl)cc2)s1)N/N=C/c1c(Cl)cccc1Cl,-69*
CCn1c(CCc2ccccc2)nc2ccccc21,-76*
CC1CCN(C(=O)c2cc3c(=O)n4ccccc4nc3s2)CC1,-78*
NNc1nc(-c2ccccc2)nc2sc3c(c12)CCCC3,-65*
Cc1cc(C)cc(NC(=O)c2sc3nc(C)cc(C)c3c2N)c1,-136*
CCN(CC)c1ccc(NC(=S)NC(=O)c2ccco2)cc1,-214*
CCc1cc2cc(C(=O)Nc3ccccc3F)sc2s1,-134*
COCCc1nc2ccc(C(=O)N(C)Cc3cccc(-n4cccn4)c3)cc2o1,-75*
CC(N=c1ccccn1C(=O)Nc1ccc(Cl)cc1)c1ccco1 (stereo unspecified),-121*
SMILES,aSyn 5UTR act
O=C(Nc1ccc(Cl)cc1)Nc1ccon1,-129*
Fc1ccc(N2Cc3ccsc3C=N2)cc1,-64*
c1ccc2sc(N3CCOCC3)nc2c1,-65*
COc1cccc(NC(=O)Nc2cccc(C)n2)c1,-110*
Cc1ccsc1/C=N/Nc1ccc(F)cc1F,-176*
Cc1ccccc1C(=O)NC1CCCCCCC1,-148*
C/C(=N\NC(=O)c1cccc(Br)c1)c1ccccn1,108
Fc1ccc(N/N=C/C=C/c2ccccc2)c(F)c1,-159*
COc1ccccc1OCc1cc(C(=O)N(C)CCC2CCCCO2)no1 (stereo unspecified),-96*
CC(=O)Nc1nc2ccc(Br)cc2s1,-107*
COc1ccccc1NC(=O)c1oc2ccc(C)cc2c1C,-203*
CSc1ccccc1NC(=S)NCc1ccc(Cl)cc1,-110*
O=C(Nc1ccc(N2CCCCC2)cc1)c1cncc(Br)c1,-128*
COc1cccc(Nc2nc(-c3sc(N)nc3C)cs2)c1,-112*
CN1CCN(C(=S)c2ccc(-c3cccc([N+](=O)[O-])c3)o2)CC1,-171*
COc1cccc(/C=N/NC(=O)c2cc(-c3cccn3C)n[nH]2)c1O,95
O=C(NCCC1CCCC1)c1cccs1,-69*
CCCOC(=O)c1ccc(NC(=O)c2cnccn2)cc1,-104*
Cn1cc(/C=N\NC(=O)c2cccs2)c2ccccc21,-280*
O=[N+]([O-])c1ccc(-c2cn3c(n2)SCC3)cc1,-81*
O=C(Nc1nc(-c2ccco2)cs1)c1ccccc1,-181*
Nc1c(C(=O)c2ccc(Br)cc2)oc2ccccc12,-174*
O=C(Nc1ccc(S(=O)(=O)N2CCCCCC2)cc1)c1[nH]ncc1[N+](=O)[O-],86
CCOC(=O)C(=O)Nc1nc(-c2ccc3c(c2)CCN3C(=O)C2CC2)c(C)s1,-76*
CCc1ccc(CN(C)C(=O)c2cc(COc3ccc(OC)cc3Cl)on2)nc1,-170*
SMILES,aSyn 5UTR act
Cc1ccc2c(C)nc(Nc3nc(CSc4nc5ccccc5[nH]4)cc(=O)[nH]3)nc2c1,55
Cc1ccc(OCC(=O)c2ccc3c(c2)CCCC3)cc1C,-84*
Cc1ccc(O)c(NC(=O)c2cc(-c3ccccc3)on2)c1,-254*
COCC1CCCN(C(=O)c2ccc3nc(Cc4cccc(Cl)c4)oc3c2)C1 (stereo unspecified),-77*
Clc1ccccc1-c1nc(-c2ccncc2)no1,-112*
O=C(N/N=C/c1cccs1)c1cc(-c2ccncc2)nc2ccccc12,62
N#Cc1c(/N=C/N2CCOCC2)sc2c1CCCCC2,-122*

# Screening results (PubChem BioAssay)
